Results: PubChem BioAssay (NCATS)
Records with an inconclusive call do not appear. The source made the active and inactive calls. Unless noted, calls come from the whole dose curve; as a rule, active = well fitted curve in the direction sought with a large enough effect; inconclusive = small, poorly fitted or top-dose-only effect, or another doubt; inactive = no such curve, though single readings can be large; an effect the other way counts as inactive or inconclusive.

Tests used:
[1] = target: Lysosomal acid glucosylceramidase (Homo sapiens) (UniProt P04062); assay: Glucocerebrosidase-p2 (AID 348; in the data active = potency below about 10 µM; note: potency is the fitted concentration of half-maximal effect); details: purified GBA, blue fluorogenic substrate, 40 min
In short: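 Normal human glucocerebrosidase (0.2 nM) with blue fluorogenic substrate (80 uM final) in citrate/phosphate pH 5.9 with 10mM sodium taurocholate, 0.01% tween-20; 40 min RT, NaOH/glycine stop; fluorescence Ex 365/Em 440; AC50 from a titration from 0.6 nM upwards.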

[2] = AP1 Signaling Pathway (AID 357; active = well fitted curve in either direction with a large enough effect, not every such curve was filed as active;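 note: ME-180 reporter cells stimulated with EGF at its EC50 level; % is set by controls: 0 for no effect and ±100 for the full control effect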); details: ME-180 AP-1-bla reporter, EGF-induced, beta-lactamase ratio, 5 h; at 7.69 µM (top of the series) unless noted
In short: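 Cells are seeded overnight, exposed to compound titrations and an EC50 level of EGF for 5 hours at 37 °C, then loaded with CCF4 dye for 2.5 hours. Beta-lactamase activity under the AP-1 element is read as a blue/green ratio.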

[3] = target: Cytochrome P450 1A2 (Homo sapiens) (UniProt P05177); assay: p450-cyp1a2 (AID 410; calls by dose curve; note: potency is the fitted concentration of half-maximal effect); details: recombinant CYP1A2, luciferin-ME demethylation, luminescence; series mostly up to 57 µM
In short: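 O-Demethylation of luciferin 6' methyl ether by human CYP1A2 is monitored as luciferase luminescence. Substrate sits at Km (100uM); enzyme is 20nM. Values are scaled to 57 uM furafylline as maximal inhibition.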

[4] = NFAT Signaling Pathway (AID 444; active = well fitted curve in either direction with a large enough effect, not every such curve was filed as active;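 note: carbachol stimulus at about its EC50 of 1 µM final; % is set by controls: 0 for no effect and ±100 for the full control effect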); details: Jurkat NFAT-bla M1, carbachol, beta-lactamase ratio, 5 h; at 7.69 µM (top of the series) unless noted
In short: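 Jurkat cells carrying an NFAT-driven β-lactamase reporter and co-transfected muscarinic M1 receptor were treated with compound plus carbachol (1 uM final, an EC50 level) for 5 h at 37 °C. CCF4 loading followed for 1 h at RT; 460/530 nm ratio gave %activity.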

[5] = Stat Signaling Pathway (AID 446; active = well fitted curve in either direction with a large enough effect, not every such curve was filed as active;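 note: ME-180 cervical cancer cells given 40 pM IL-6 alongside compound; SIE-controlled beta-lactamase reporter measured as 460/530 nm FRET emission ratio; % is set by controls: 0 for no effect and ±100 for the full control effect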); details: ME-180 SIE beta-lactamase reporter, IL-6 stimulated, 5 h; at 7.69 µM (top of the series) unless noted
In short: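 Emission at 460 and 530 nm (excitation 405 nm) reports SIE-controlled beta-lactamase in ME-180 cells. Cells received compound with 40 pM IL-6 for 5 hrs at 37 C; data scaled between 300 pM IL-6 and 125 nM JAK-inhibitor controls.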

[6] = target: Glucocorticoid receptor (Homo sapiens) (UniProt P04150); assay: GR-GFP Redistribution (AID 450;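 active = compounds whose dose series gives a full or clear partial fitted curve of increased nuclear translocation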; note: potency is the fitted concentration of half-maximal effect); details: U2OS GR-GFP nuclear translocation, laser cytometry, 2 h
[7] = target: Glucocorticoid receptor (Homo sapiens) (UniProt P04150); assay: GR-EFC Redistribution (AID 451; calls by dose curve; note: potency is the fitted concentration of half-maximal effect); details: CHO-K1 GR-EFC translocation, beta-gal luminescence, 2 h
In short: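 CHO-K1 cells stably expressing nuclear-localized β-gal enzyme acceptor and GR fused C-terminally to the enzyme donor fragment; ligand-driven nuclear translocation restores β-gal by complementation. Compounds titrated up to 46 uM final, 2 h at 37 °C; luminescence read.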

[8] = target: Mitogen-activated protein kinase 10 (Mus musculus) (UniProt Q61831); assay: JNK3 AlphaScreen Assay (AID 530; active = well fitted curve in either direction with a large enough effect, not every such curve was filed as active;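 note: kinase came from lysate of stimulated human HepG2 cells; signal reports phosphorylation of biotinylated GST-cJun 1-79 at Ser73 with 10 µM ATP; % is set by controls: 0 for no effect and ±100 for the full control effect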); details: JNK3 lysate, c-Jun phosphorylation; series mostly up to 57.1 µM
In short: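 Phosphorylation of biotinylated GST-cJun(1-79) at Ser73 is measured by AlphaScreen proximity luminescence. Enzyme is JNK3 in HepG2 lysates activated with interleukin-1beta and tumor necrosis factor alpha; ATP is 10 uM final.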

[9] = target: Cytochrome P450 3A4 (Homo sapiens) (UniProt P08684); assay: qHTS Assay for Activators of Cytochrome P450 3A4 (AID 885); details: recombinant CYP3A4, Luciferin-PPXE luminescence, 60 min; series mostly up to 57.1 µM; note: nearly all actives have a fitted effect of over 65% in size
In short: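 Activators are scored by enhanced luminescence from CYP3A4 conversion of luciferin-PPXE (25uM, equal to KM) to luciferin, after 60 min at RT with an NADPH-regenerating system.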

[10] = Confirmation and Secondary Assay for Modulators of Hemoglobin Beta Chain Splicing at IVS2 654 locus (AID 910); details: HeLa EGFP-654 splicing reporter, GFP fluorescence, 48 h; series mostly up to 38.3 µM;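 note: per-well total GFP intensity by laser scanning cytometry after 2-day treatment; % of control where 0% means no effect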
In short: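 HeLa cells stably carrying EGFP interrupted by mutant beta-globin IVS2-654 intron (CMV-driven) were treated with compound for 2 days at 37C; corrected splicing was scored as total peak GFP intensity per well (488 nm excitation, 500-520 nm emission).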

[11] = Confirmation and Secondary Assay for Modulators of Hemoglobin Beta Chain Splicing at IVS2 705 locus (AID 930); details: HeLa EGFP-705 splicing reporter, GFP fluorescence, 48 h; series mostly up to 38.3 µM;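 note: HeLa cells stably expressing the EGFP-705 splicing reporter; % of control where 0% means no effect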
In short: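 HeLa cells stably carrying EGFP interrupted by mutant beta-globin IVS2-705 intron (CMV-driven) were seeded at 500 cells/well, treated next day with compound for 2 days at 37C; corrected splicing restores EGFP, read as total peak GFP intensity per well.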

[12] = qHTS Assay for Lipid Storage Modulators (AID 1519; calls by dose curve); details: Drosophila S3 cells, BODIPY lipid droplet/cell ratio, laser cytometry, cells loaded with oleic acid; for activity change, negative = inhibition: at 57.5 µM (top of the series)
In short: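 Cells seeded at 5,000 per well were treated with compounds over a concentration series and loaded with oleic acid (400 uM, as added). Lipid droplet fluorescence (488 nm excitation, 500-530 nm channel) was read by laser-scanning cytometry and normalized to 20 uM Triacsin C.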

[13] = target: Ubiquitin carboxyl-terminal hydrolase 1 (Homo sapiens) (UniProt O94782); assay: Inhibitors of USP1/UAF1: Pilot qHTS (AID 504865); details: purified USP1/UAF1, Ub-rhodamine cleavage fluorescence; series mostly up to 54.9 µM;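 note: rhodamine fluorescence freed from ubiquitin-rhodamine substrate followed over time; top concentration of the series differs between compounds; % is set by controls: 0 for no effect and ±100 for the full control effect; nearly all actives have a fitted effect of over 35% in size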
In short: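 Enzyme-free wells gave the negative control, while test wells held 1nM USP1/UAF1 preincubated with compound for 15 min at room temperature. Ub-Rho at 150nM final started the reaction, and fluorescence at 480/540 nm was recorded kinetically.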

[14] = Primary qHTS for small molecule stabilizers of the endoplasmic reticulum resident proteome: Secreted ER Calcium Modulated Protein (SERCaMP) assay (AID 1508630); details: SH-SY5Y GLuc-SERCaMP (Gaussia luciferase released on ER calcium loss) secretion, thapsigargin, luminescence; series mostly up to 38.4 µM; note: % is set by controls: 0 for no effect and ±100 for the full control effect
In short: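 The SH-SY5Y reporter protocol was run at 3 concentrations up to 38.3 uM (primary) or 11 concentrations (follow-up): 16 h compound, 100 nM thapsigargin for 4 h, then extracellular luciferase luminescence.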

[15] = target: 3',5'-cyclic-AMP phosphodiesterase 4B (Homo sapiens) (UniProt Q07343); assay: qHTS Assay for Inhibitors of PDE-IV (AID 607; active = well fitted activation curve with a large enough effect in the main read-out, with a control signal flat, not every such curve was filed as active; note: % of control where 0% means no effect); details: HEK293 ACTOne CNG channel cells, membrane potential fluorescence; series mostly up to 22.9 µM
In short: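 The readout is membrane depolarisation from a cAMP-sensing CNG channel, detected with a potential dye at ex 535/em 590. Cells were HEK293-derived (endogenous PDE-IV) at 1000 cells/well, titrated up to 22.9 uM final.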

[16] = target: Cytochrome P450 2C19 (Homo sapiens) (UniProt P33261); assay: qHTS Assay for Inhibitors and Substrates of Cytochrome P450 2C19 (AID 899); details: recombinant CYP2C19, luciferin-H EGE luminescence; series mostly up to 57.1 µM; note: potency is the fitted concentration of half-maximal effect; nearly all actives have a fitted effect of over 60% in size
In short: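 In 50mM KPO4, the reaction held 5nM enzyme and KM-level (10uM) Luciferin-H EGE; it ran 60 min at 37C after NADPH regeneration and a 10 min compound preincubation. Luminescence values were scaled to 57uM ketoconazole as complete inhibition.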

[17] = qHTS Assay for Identification of Small Molecule Agonists for Hypoxia Response Element Signaling Pathway (AID 914; active = well fitted activation curve with a large enough effect in the signal ratio, with a control signal flat, not every such curve was filed as active; the % refers to the signal ratio; note: % of control where 0% means no effect); details: ME-180 HRE-bla reporter, beta-lactamase ratio, CoCl2, 17 h; activation: stronger effect = higher value
In short: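 ME-180 cells carrying an HRE-driven beta-lactamase reporter were treated with compounds in a titration series plus an EC50 level of CoCl2 for 17 h at 37 degrees Celsius; CCF4 readout as the 460nm/530nm ratio gave AC50 values.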

[18] = target: Cytochrome P450 3A4 (Homo sapiens) (UniProt P08684); assay: qHTS Assay for Inhibitors and Substrates of Cytochrome P450 3A4 (AID 884); details: recombinant CYP3A4, Luciferin-PPXE luminescence; series mostly up to 57.1 µM; note: potency is the fitted concentration of half-maximal effect; nearly all actives have a fitted effect of over 50% in size
In short: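 Luminescent readout of luciferin produced by CYP3A4 (20 nM) dealkylation of Luciferin-PPXE, 25 uM (its KM). NADPH-driven reaction ran 60 min at RT after 10 min compound preincubation; data scaled to 57 uM ketoconazole as 100% inhibition.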

[19] = measured here: cell count channel max response
[20] = measured here: lipid channel max response

Sequence of 3',5'-cyclic-AMP phosphodiesterase 4B (Homo sapiens) (Q07343 whole entry, looked up): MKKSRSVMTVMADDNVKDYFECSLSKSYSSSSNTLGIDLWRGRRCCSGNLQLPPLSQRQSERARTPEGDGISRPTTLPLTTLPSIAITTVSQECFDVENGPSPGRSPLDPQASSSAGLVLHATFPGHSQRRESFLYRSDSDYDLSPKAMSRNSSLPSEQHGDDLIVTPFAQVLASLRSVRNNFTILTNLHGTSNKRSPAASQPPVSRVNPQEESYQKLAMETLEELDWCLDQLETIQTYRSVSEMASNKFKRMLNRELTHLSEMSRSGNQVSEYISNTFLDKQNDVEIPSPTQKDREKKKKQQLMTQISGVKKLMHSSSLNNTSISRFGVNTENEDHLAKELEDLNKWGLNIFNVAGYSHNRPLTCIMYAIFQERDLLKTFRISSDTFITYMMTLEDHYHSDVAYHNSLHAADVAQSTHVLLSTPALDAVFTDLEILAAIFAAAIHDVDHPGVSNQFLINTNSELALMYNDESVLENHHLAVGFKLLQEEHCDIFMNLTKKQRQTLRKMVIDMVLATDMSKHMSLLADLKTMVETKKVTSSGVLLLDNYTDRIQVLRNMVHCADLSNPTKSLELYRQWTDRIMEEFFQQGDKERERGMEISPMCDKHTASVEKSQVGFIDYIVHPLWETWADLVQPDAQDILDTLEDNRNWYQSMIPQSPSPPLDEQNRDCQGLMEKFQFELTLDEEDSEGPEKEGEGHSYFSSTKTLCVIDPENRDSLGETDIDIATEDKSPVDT
Sequence of Cytochrome P450 3A4 (Homo sapiens) (P08684 whole entry, looked up): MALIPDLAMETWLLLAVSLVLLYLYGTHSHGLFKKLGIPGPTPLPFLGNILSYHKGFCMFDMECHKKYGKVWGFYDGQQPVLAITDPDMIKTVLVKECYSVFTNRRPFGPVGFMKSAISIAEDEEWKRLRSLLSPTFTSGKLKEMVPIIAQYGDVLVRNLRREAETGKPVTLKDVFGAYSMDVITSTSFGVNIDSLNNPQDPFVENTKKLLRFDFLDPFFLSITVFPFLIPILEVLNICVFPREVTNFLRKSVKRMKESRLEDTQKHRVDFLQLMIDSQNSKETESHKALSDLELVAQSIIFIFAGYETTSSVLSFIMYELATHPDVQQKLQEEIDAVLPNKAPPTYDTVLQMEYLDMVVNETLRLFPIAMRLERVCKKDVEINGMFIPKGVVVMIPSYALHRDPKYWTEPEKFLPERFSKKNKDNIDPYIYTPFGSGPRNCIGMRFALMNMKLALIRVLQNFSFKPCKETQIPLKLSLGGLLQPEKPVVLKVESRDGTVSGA
Sequence of Glucocorticoid receptor (Homo sapiens) (P04150 whole entry, looked up, the tested form may be a part): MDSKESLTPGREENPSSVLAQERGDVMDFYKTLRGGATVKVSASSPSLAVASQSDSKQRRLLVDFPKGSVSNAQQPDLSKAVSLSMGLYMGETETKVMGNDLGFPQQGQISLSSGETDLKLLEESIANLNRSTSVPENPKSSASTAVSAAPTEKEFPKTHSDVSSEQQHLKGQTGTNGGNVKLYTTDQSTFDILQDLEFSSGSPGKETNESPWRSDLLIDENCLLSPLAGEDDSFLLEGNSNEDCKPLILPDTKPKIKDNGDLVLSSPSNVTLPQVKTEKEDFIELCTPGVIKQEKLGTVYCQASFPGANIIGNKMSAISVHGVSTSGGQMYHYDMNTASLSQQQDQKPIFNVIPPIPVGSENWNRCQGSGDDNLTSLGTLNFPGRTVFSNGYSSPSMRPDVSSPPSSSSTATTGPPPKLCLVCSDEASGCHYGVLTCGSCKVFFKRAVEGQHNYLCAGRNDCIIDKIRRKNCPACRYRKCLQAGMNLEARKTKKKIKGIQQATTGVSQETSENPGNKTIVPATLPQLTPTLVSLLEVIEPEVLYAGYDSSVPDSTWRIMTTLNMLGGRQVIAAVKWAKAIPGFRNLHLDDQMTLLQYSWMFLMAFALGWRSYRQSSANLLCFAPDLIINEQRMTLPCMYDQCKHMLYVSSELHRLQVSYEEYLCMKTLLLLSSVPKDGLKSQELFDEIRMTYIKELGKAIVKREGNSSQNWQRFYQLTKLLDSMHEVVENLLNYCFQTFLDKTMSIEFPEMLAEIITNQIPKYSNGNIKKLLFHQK
Sequence of Cytochrome P450 1A2 (Homo sapiens) (P05177 whole entry, looked up): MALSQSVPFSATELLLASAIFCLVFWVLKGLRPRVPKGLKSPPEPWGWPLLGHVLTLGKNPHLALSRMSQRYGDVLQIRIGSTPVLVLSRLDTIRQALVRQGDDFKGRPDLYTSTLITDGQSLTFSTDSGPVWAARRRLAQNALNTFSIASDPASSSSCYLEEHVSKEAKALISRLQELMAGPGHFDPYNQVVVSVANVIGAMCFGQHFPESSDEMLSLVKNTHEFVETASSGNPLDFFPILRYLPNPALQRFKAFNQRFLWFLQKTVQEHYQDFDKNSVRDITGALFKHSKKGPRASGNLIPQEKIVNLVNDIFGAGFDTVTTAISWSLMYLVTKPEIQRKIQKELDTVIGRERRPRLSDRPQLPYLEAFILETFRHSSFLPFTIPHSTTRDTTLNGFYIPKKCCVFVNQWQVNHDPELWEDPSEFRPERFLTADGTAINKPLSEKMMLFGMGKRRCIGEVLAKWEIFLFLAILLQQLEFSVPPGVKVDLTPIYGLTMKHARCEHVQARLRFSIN
Sequence of Ubiquitin carboxyl-terminal hydrolase 1 (Homo sapiens) (O94782 whole entry, looked up): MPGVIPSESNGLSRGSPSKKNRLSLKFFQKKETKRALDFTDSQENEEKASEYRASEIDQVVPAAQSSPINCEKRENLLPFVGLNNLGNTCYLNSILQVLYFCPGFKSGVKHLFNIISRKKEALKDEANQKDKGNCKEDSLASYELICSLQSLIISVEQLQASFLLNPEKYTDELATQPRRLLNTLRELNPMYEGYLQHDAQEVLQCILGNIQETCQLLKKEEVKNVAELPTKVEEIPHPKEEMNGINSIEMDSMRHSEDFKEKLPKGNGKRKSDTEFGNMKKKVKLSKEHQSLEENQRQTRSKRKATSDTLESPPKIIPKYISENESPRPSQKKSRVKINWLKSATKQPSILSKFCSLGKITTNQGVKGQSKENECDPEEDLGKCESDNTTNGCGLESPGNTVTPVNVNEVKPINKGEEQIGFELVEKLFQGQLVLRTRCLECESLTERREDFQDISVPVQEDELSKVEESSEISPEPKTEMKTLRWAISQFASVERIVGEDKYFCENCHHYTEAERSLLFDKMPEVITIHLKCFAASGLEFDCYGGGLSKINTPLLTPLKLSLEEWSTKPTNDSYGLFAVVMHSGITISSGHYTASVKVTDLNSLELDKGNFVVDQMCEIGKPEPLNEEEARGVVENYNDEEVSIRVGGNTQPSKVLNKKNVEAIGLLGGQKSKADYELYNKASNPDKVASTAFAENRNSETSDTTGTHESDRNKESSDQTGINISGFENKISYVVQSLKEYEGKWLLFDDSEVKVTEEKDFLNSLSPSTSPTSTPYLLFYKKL
Sequence of Lysosomal acid glucosylceramidase (Homo sapiens) (P04062 whole entry, looked up): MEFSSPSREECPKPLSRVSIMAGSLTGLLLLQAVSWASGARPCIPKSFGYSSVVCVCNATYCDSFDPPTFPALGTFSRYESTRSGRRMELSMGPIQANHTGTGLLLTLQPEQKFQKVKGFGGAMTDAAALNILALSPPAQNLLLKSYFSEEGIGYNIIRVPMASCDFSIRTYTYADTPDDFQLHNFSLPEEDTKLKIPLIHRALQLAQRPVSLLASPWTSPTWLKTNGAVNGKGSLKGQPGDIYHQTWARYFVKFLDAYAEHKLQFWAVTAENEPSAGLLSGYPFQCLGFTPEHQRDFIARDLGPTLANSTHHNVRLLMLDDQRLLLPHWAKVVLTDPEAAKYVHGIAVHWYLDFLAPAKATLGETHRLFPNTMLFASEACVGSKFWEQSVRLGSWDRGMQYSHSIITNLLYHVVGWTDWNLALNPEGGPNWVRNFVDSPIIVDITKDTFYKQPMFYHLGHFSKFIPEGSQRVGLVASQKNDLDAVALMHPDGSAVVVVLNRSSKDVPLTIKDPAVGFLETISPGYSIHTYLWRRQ
Sequence of Cytochrome P450 2C19 (Homo sapiens) (P33261 whole entry, looked up): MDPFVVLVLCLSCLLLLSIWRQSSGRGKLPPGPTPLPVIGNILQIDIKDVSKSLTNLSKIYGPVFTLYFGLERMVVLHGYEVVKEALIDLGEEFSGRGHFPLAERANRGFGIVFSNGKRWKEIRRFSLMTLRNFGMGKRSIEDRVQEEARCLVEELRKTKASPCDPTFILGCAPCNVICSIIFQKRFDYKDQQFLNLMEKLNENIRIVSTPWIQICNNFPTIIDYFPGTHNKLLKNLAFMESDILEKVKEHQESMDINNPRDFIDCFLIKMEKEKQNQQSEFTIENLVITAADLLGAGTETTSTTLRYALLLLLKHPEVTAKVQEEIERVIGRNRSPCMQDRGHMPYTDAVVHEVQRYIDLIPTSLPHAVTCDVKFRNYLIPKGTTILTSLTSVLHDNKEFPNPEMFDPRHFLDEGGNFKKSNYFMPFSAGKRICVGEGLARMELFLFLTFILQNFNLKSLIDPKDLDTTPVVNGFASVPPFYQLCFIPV

| SMILES | Potency [1] | activity change, negative = inhibition [2] | Potency [3] | activity change, negative = inhibition [4] | activity, negative = inhibition [5] | Potency [6] | Potency [7] | outcome [8] | Potency [9] | outcome [10] | outcome [11] | activity change, negative = inhibition [12] | max response [12, 19] | max response [12, 20] | Potency [13] | Potency [14] | Potency [15] | Potency [16] | activation [17] | Potency [18] |
| --- | --- | --- | --- | --- | --- | --- | --- | --- | --- | --- | --- | --- | --- | --- | --- | --- | --- | --- | --- | --- |
| CN(C)Cc1ccccc1-c1nc(NCc2ccccc2)c2ccccc2n1 | > 11.4 µM (inactive) | 15.5% (inactive) | 1.26 µM (active) | -17.2% (inactive) | 4.49% (inactive) | > 46 µM (inactive) | > 46 µM (inactive) | inactive | inactive | inactive | inactive | 5.53% (inactive) | 1.11% | 6.16% | inactive | inactive |  |  |  |  |
| COc1ccccc1CNc1ncncc1-c1cccc(C#N)c1 | > 11.4 µM (inactive) | -6.51% (inactive) | 10 µM (active) | -5.86% (inactive) | -0.225% (inactive) | > 46 µM (inactive) | > 46 µM (inactive) | inactive | inactive | inactive | inactive | 6.39% (inactive) | -8.3% | 8.29% | inactive | inactive | inactive | 3.16 µM (active) | -9.43% (inactive) |  |
| Cc1noc(C)c1-c1cc(Nc2ccc(F)cc2)ncn1 | > 11.4 µM (inactive) | -7.8% (inactive) | 0.501 µM (active) | -15.1% (inactive) | 3.16% (inactive) | > 46 µM (inactive) | > 46 µM (inactive) | inactive | inactive | inactive | inactive | 8.49% (inactive) | 3.61% | 10.9% | inactive | inactive | inactive |  |  |  |
| COCCNc1nc(-c2ccccc2CN(C)C)nc2ccccc12 | > 11.4 µM (inactive) | 4.08% (inactive) | 10 µM (active) | -0.773% (inactive) | 10% (inactive) | > 46 µM (inactive) | > 46 µM (inactive) | inactive | inactive | inactive | inactive | 3.16% (inactive) | 2.38% | 6.21% | inactive | inactive | inactive |  | 2.67% (inactive) |  |
| COc1cccc(-c2cncnc2-n2ccnc2)c1 | > 11.4 µM (inactive) | 3.37% (inactive) | 0.1 µM (active) | -0.356% (inactive) | -1.78% (inactive) | > 46 µM (inactive) | > 46 µM (inactive) | inactive | inactive | inactive | inactive | 7.42% (inactive) | -2.24% | 4.82% | inactive | inactive | inactive | 0.631 µM (active) |  | 0.316 µM (active) |
